Experimental data as given in the supplement of paper PMC12350171.
Counter-ions that a name gives are not always drawn. Values without a mark were called inactive.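 Rule for the calls: active = normalised median growth AUC below 0.1 of DMSO control; inactive = AUC 0.1 or higher.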

Test system: S. enterica typhimurium WT
Assay: growth AUC normalised to DMSO control (median) (fraction of control); higher = less growth inhibition, active = hit call of the paper
Conditions: 20 µM
In short: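 Anaerobic growth was tracked hourly at OD578 for 24 h in 96-well plates of mGAM seeded at OD578 0.01 with each approved-drug library compound at 20 μM and 1% DMSO. Strains had first been passaged twice overnight without oxygen. Three biological replicates were run. The reported median is the area under the curve, calculated by the trapezoidal rule on curves truncated at entry into stationary phase and normalised to vehicle wells on the same plate.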
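Note: active when median AUC fell below 0.1.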

Compound | growth AUC normalised to DMSO control
O=C(NCC(O)CO)c1c(I)c(C(=O)NCC(O)CO)c(I)c(N(CCO)C(=O)CO)c1I (stereo not given) [Ioversol] | 1
CC(CN(C)C)CN1c2ccccc2Sc2ccccc21 (stereo not given) [Trimeprazine tartrate] | 1
CCCCC[C@H](O)/C=C/[C@H]1[C@H](O)CC(=O)[C@@H]1CCCCCCC(=O)O [Alprostadil] | 1
CCCCOC(=O)c1ccc(O)cc1 [Butylparaben] | 0.994
CN1CCCN=C1/C=C/c1cccc(O)c1 [Oxantel pamoate] | 1.01
Cc1ccc(S(=O)(=O)NC(=O)NN2CC3CCCC3C2)cc1 (stereo not given) [Gliclazide] | 1
CC1CNc2c(cccc2S(=O)(=O)N[C@@H](CCCNC(=N)N)C(=O)N2CC[C@@H](C)C[C@@H]2C(=O)O)C1 (stereo not given in full) [Argatroban] | 1.01
CCCCC1C(=O)N(c2ccccc2)N(c2ccc(O)cc2)C1=O (stereo not given) [Oxyphenbutazone] | 1.01
COc1c(N2C[C@@H]3CCCN[C@@H]3C2)c(F)cc2c(=O)c(C(=O)O)cn(C3CC3)c12 [Moxifloxacin] | 0.0075 (active)
CN(Cc1ccc(C(C)(C)C)cc1)Cc1cccc2ccccc12 [Butenafine hydrochloride] | 0.995
CC(=O)OCC(=O)[C@@]12N=C(C)O[C@@H]1C[C@H]1[C@@H]3CCC4=CC(=O)C=C[C@]4(C)[C@H]3[C@@H](O)C[C@@]12C [Deflazacort] | 0.994
CN1CCN(C2=Nc3ccccc3Oc3ccc(Cl)cc32)CC1 [Loxapine succinate] | 1.01
CC(C)(C)NCC(O)COc1cccc2c1CCC(=O)N2 (stereo not given) [Carteolol hydrochloride] | 0.998
O=C(CCCCCCC(=O)Nc1ccccc1)NO [Vorinostat] | 0.997
O=C1CN(/N=C/c2ccc([N+](=O)[O-])o2)C(=O)N1 [Nitrofurantoin] | 0.836
N=C(N)NCC1COC2(CCCCC2)O1 (stereo not given) [Guanadrel sulfate] | 0.994
CC(=O)Nc1ccc(OCC(O)CNC(C)C)cc1 (stereo not given) [Practolol] | 1.02
C[C@H](O)C(=O)Nc1c(I)c(C(=O)NC(CO)CO)c(I)c(C(=O)NC(CO)CO)c1I [Iopamidol] | 1.01
Cc1ncc(CO)c(CO)c1O [Pyridoxine hydrochloride] | 1.01
CC1=C(CC(=O)O)c2cc(F)ccc2/C1=C\c1ccc([S+](C)[O-])cc1 (stereo not given) [Sulindac] | 1

Compound | growth AUC normalised to DMSO control
CC(C)CC(=O)N[C@H](C(=O)N[C@H](C(=O)N[C@@H](CC(C)C)[C@@H](O)CC(=O)N[C@@H](C)C(=O)N[C@@H](CC(C)C)[C@@H](O)CC(=O)O)C(C)C)C(C)C [Pepstatin A] | 1.01
CC(COc1ccccc1)N(CCCl)Cc1ccccc1 (stereo not given) [Phenoxybenzamine hydrochloride] | 1
CCN[C@H]1CN(CCCOC)S(=O)(=O)c2sc(S(N)(=O)=O)cc21 [Brinzolamide] | 0.995
CCCCOc1cc(C(=O)OCCN(CC)CC)ccc1N [Benoxinate hydrochloride] | 0.978
CNCC[C@@H](Oc1ccccc1C)c1ccccc1 [Tomoxetine hydrochloride] | 0.996
Cc1cc(=O)n(-c2ccccc2)n1C [Antipyrine] | 0.989
OC(Cn1cncn1)(Cn1cncn1)c1ccc(F)cc1F [Fluconazole] | 1.01
O=C1O[C@H]([C@@H](O)CO)C(O)=C1O [Ascorbic acid] | 1.01
c1ccc(CNc2ncnc3nc[nH]c23)cc1 [Aminopurine, 6-benzyl] | 1
CC(CCc1ccccc1)NCC(O)c1ccc(O)c(C(N)=O)c1 (stereo not given) [Labetalol hydrochloride] | 0.99
OCCN(CCO)c1nc(N2CCCCC2)c2nc(N(CCO)CCO)nc(N3CCCCC3)c2n1 [Dipyridamole] | 1.02
CCCCCCCCNC(C)C(O)c1ccc(SC(C)C)cc1 (stereo not given) [Suloctidil] | 1.02
CCCCCCC[N+](CC)(CC)CCCCc1ccc(Cl)cc1 [Clofilium tosylate] | 1.01
C=CC[N@@+]12CC[C@@]34c5ccccc5N5/C=C6/[C@H]7C[C@H]8[C@@]9(CC[N@@+]8(CC=C)C/C7=C/CO)c7ccccc7N(/C=C(/[C@@H](C[C@@H]31)/C(=C\CO)C2)[C@H]54)[C@@H]69 [Alcuronium chloride] | 1.01
CCc1ccc(CCOc2ccc(CC3SC(=O)NC3=O)cc2)nc1 (stereo not given) [Pioglitazone] | 0.996
CC1CC(OC(=O)c2ccccc2O)CC(C)(C)C1 (stereo not given) [Homosalate] | 1.01
CC(C)N1CCN(c2ccc(OCC3COC(Cn4cncn4)(c4ccc(Cl)cc4Cl)O3)cc2)CC1 (stereo not given) [Terconazole] | 1.01
O=C(Nc1ccc([N+](=O)[O-])cc1Cl)c1cc(Cl)ccc1O [Niclosamide] | 0.992
CCN1C(=O)NC(c2ccccc2)C1=O (stereo not given) [Ethotoin] | 0.987
COc1cc(Cc2cnc(N)nc2N)cc(OC)c1OC [Trimethoprim] | 0.147
